The text below walks through data of PubChem BioAssay (NCI).

A short description of test [1]: NCI Yeast Anticancer Drug Screen. Data for the rad50 strain (AID 155).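 Also: 0% = growth of vehicle-only cultures of the same strain.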 Conditions: S. cerevisiae rad50 strain growth inhibition, active compounds read high. In short, it runs like this:
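Yeast carrying a defined DNA repair defect were exposed to test compounds, and growth was compared with vehicle-treated controls to give percent inhibition.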

Test [2] in a line: NCI Yeast Anticancer Drug Screen. Data for the mec2-1 strain (AID 157). Conditions: S. cerevisiae mec2-1 strain, active compounds read high. The essentials:
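Cells of the genetically defined mec2-1 yeast strain are incubated with test compound. Inhibition of growth is calculated against vehicle-treated controls.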

Test [3] in a line: NCI Yeast Anticancer Drug Screen. Data for the sgs1 mgt1 strain (AID 161).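 Also: 0% = growth of cultures given vehicle only.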 Conditions: S. cerevisiae sgs1 mgt1 strain, active compounds read high. In short, it runs like this: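 Test agents were incubated with a DNA-repair-mutant yeast strain. Growth was then read and compared against vehicle-treated controls.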
The nature of test [4]: NCI Yeast Anticancer Drug Screen. Data for the cln2 rad14 strain (AID 165).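 Also: 0% = growth equal to vehicle treated cultures.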 Conditions: S. cerevisiae cln2 rad14 strain, active compounds read high. In short, it runs like this: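 The screen exposed genetically defined yeast (cln2 rad14) to test compounds and scored growth inhibition relative to vehicle-treated controls.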
Test [5] is described as follows: NCI Yeast Anticancer Drug Screen. Data for the bub3 strain (AID 167). As to conditions: S. cerevisiae bub3 mutant strain, active compounds read high. In short, it runs like this:
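Compounds were applied to a genetically altered yeast strain carrying a cell-cycle control defect. Growth inhibition was scored against vehicle-treated controls.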

Test [6] is described as follows: NCI Yeast Anticancer Drug Screen. Data for the mlh1 rad18 strain (AID 175). Conditions: S. cerevisiae mlh1 rad18 strain growth inhibition, active compounds read high. In short, it runs like this:
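Compound-treated yeast growth, normalised to vehicle controls. Strain bears defined DNA repair mutations.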

Where [7] appears, read: at 5.0 µM (retest, dose inferred, filed as 0.5).
[8] abbreviates: at 50.0 µM (retest, dose inferred, filed as 5.0).

Compounds without any hit were thinned out: in the full panel of roughly 79,000, 15% have a hit. Values without a mark were called inactive. Calls of active or inactive are those of the source. Rule as the data show it: active = growth inhibition above about 70%; inactive = the rest.

Consider `COC(=O)c1[nH]cnc1/N=N/N(C)C`, for which the growth inhibition is 98% (active) in test [1] (setting [7]); 98% (active) in test [1] (setting [8]); 98.8% (active) in test [1] (at 50.0 µM); 99% (active) in test [2] (setting [7]); 99% (active) in test [2] (setting [8]); 98.9% (active) in test [2] (at 50.0 µM). Further, the growth inhibition in test [3] (setting [7]) was 99% (active); in test [3] (setting [8]), 99% (active); in test [3] (at 50.0 µM), 99.5% (active); in test [4] (setting [7]) it was 99% (active); in test [4] (setting [8]) it was 98% (active); in test [4] (at 50.0 µM), 99% (active). The growth inhibition in test [5] (setting [7]) was 49%; in test [5] (setting [8]) it was 49%; in test [5] (at 50.0 µM), 98.8% (active); in test [6] (setting [7]) it was 98% (active); in test [6] (setting [8]), 99% (active); in test [6] (at 50.0 µM) it was 99.3% (active).

In the case of `CC(C)C1(c2ccccc2)C(=O)c2ccccc2C1=O`, the growth inhibition is -6% in test [1] (setting [7]); 42% in test [1] (setting [8]); 71.8% (active) in test [1] (at 50.0 µM); -7% in test [2] (setting [7]); 50% in test [2] (setting [8]); 77.5% (active) in test [2] (at 50.0 µM). The growth inhibition was -5% in test [3] (setting [7]); 73% (active) in test [3] (setting [8]); 84.7% (active) in test [3] (at 50.0 µM); 2% in test [4] (setting [7]); 10% in test [4] (setting [8]); 68.2% in test [4] (at 50.0 µM). For the same compound, the growth inhibition in test [5] (setting [7]) was -11%; in test [5] (setting [8]), 14%; in test [5] (at 50.0 µM), 79.2% (active); in test [6] (setting [7]), -8%; in test [6] (setting [8]), 37%; in test [6] (at 50.0 µM) it was 46.1%.

In the case of `O=C(Nc1cccc(Br)c1)Oc1cccc2cccnc12`, the growth inhibition is 61% in test [1] (setting [7]); 97% (active) in test [1] (setting [8]); 85.7% (active) in test [1] (at 50.0 µM); 65% in test [2] (setting [7]); 99% (active) in test [2] (setting [8]); 89.8% (active) in test [2] (at 50.0 µM). The growth inhibition in test [3] (setting [7]) was 99% (active); in test [3] (setting [8]), 99% (active); in test [3] (at 50.0 µM), 85.3% (active); in test [4] (setting [7]), 76% (active); in test [4] (setting [8]) it was 99% (active); in test [4] (at 50.0 µM), 81.1% (active). The growth inhibition in test [5] (setting [7]) was 91% (active); in test [5] (setting [8]), 73% (active); in test [5] (at 50.0 µM), 87.8% (active); in test [6] (setting [7]) it was 64%; in test [6] (setting [8]), 98% (active); in test [6] (at 50.0 µM), 85% (active).

Consider `CCCCCCCNCCCCCC`, for which the growth inhibition is 64% in test [1] (setting [7]); 92% (active) in test [1] (setting [8]); 67.7% in test [1] (at 50.0 µM); 20% in test [2] (setting [7]); 69% in test [2] (setting [8]); 63.8% in test [2] (at 50.0 µM). In addition, the growth inhibition in test [3] (setting [7]) is 73% (active); in test [3] (setting [8]), 93% (active); in test [3] (at 50.0 µM), 84.7% (active); in test [4] (setting [7]) it was 28%; in test [4] (setting [8]) it was 86% (active); in test [4] (at 50.0 µM) it was 68.3%. The growth inhibition in test [5] (setting [7]) was 75% (active); in test [5] (setting [8]), 97% (active); in test [5] (at 50.0 µM) it was 67.1%; in test [6] (setting [7]) it was 78% (active); in test [6] (setting [8]), 94% (active); in test [6] (at 50.0 µM), 48.6%.

Take `N#CSCC(=O)c1ccc(Cl)cc1`: the growth inhibition in test [1] (setting [7]) is 43%; in test [1] (setting [8]) it was 61%; in test [1] (at 50.0 µM), 89.5% (active); in test [2] (setting [7]), 60%; in test [2] (setting [8]), 63%; in test [2] (at 50.0 µM), 91% (active). In addition, the growth inhibition in test [3] (setting [7]) is 92% (active); in test [3] (setting [8]), 98% (active); in test [3] (at 50.0 µM) it was 92.5% (active); in test [4] (setting [7]) it was 83% (active); in test [4] (setting [8]), 98% (active); in test [4] (at 50.0 µM) it was 89.5% (active). Besides, the growth inhibition was 93% (active) in test [5] (setting [7]); 99% (active) in test [5] (setting [8]); 89.5% (active) in test [5] (at 50.0 µM); 36% in test [6] (setting [7]); 56% in test [6] (setting [8]); 89.5% (active) in test [6] (at 50.0 µM).

Consider `CCN(CC)CCNCc1ccccc1`, for which the growth inhibition was -157% in test [1] (setting [7]); -178% in test [1] (setting [8]); -7.3% in test [1] (at 50.0 µM); -49% in test [2] (setting [7]); -57% in test [2] (setting [8]); -1.15% in test [2] (at 50.0 µM). The growth inhibition in test [3] (setting [7]) was -64%; in test [3] (setting [8]), -67%; in test [3] (at 50.0 µM) it was 10.9%; in test [4] (setting [7]), -62%; in test [4] (setting [8]), -66%; in test [4] (at 50.0 µM), 38.7%. The growth inhibition in test [5] (setting [7]) is -70%; in test [5] (setting [8]) it was -86%; in test [5] (at 50.0 µM) it was 5.45%; in test [6] (setting [7]) it was -139%; in test [6] (setting [8]), -119%; in test [6] (at 50.0 µM) it was 1.8%.

Consider `COc1cc(/C=C(\C#N)c2ccc([N+](=O)[O-])cc2)ccc1O`, for which the growth inhibition is -13% in test [1] (setting [7]); 1% in test [1] (setting [8]); 75.4% (active) in test [1] (at 50.0 µM); -23% in test [2] (setting [7]); -3% in test [2] (setting [8]); 51.2% in test [2] (at 50.0 µM). Moreover, the growth inhibition is -16% in test [3] (setting [7]); -4% in test [3] (setting [8]); 74% (active) in test [3] (at 50.0 µM); -5% in test [4] (setting [7]); 33% in test [4] (setting [8]); 66.5% in test [4] (at 50.0 µM). The growth inhibition in test [5] (setting [7]) is -20%; in test [5] (setting [8]), 50%; in test [5] (at 50.0 µM), 81.7% (active); in test [6] (setting [7]) it was -35%; in test [6] (setting [8]), 57%; in test [6] (at 50.0 µM), 64.2%.

With `Cc1ccc(O)c2c(NCCCCCCNc3cc(C)[n+](C)c4c(C)ccc(O)c34)cc(C)[n+](C)c12`, the growth inhibition was -1% in test [1] (setting [7]); 87% (active) in test [1] (setting [8]); 89% (active) in test [1] (at 50.0 µM); 0% in test [2] (setting [7]); 76% (active) in test [2] (setting [8]); 90.4% (active) in test [2] (at 50.0 µM). Further, the growth inhibition in test [3] (setting [7]) is -1%; in test [3] (setting [8]) it was 71% (active); in test [3] (at 50.0 µM), 92.7% (active); in test [4] (setting [7]), 5%; in test [4] (setting [8]), 60%; in test [4] (at 50.0 µM), 72.7% (active). The growth inhibition was -6% in test [5] (setting [7]); 76% (active) in test [5] (setting [8]); 77.5% (active) in test [5] (at 50.0 µM); -2% in test [6] (setting [7]); 84% (active) in test [6] (setting [8]); 90.2% (active) in test [6] (at 50.0 µM).

With `CCCCn1cnc2c(SCc3ccc(F)cc3)nc(N)nc21`, the growth inhibition is -1% in test [1] (setting [7]); 48% in test [1] (setting [8]); 46.3% in test [1] (at 50.0 µM); 1% in test [2] (setting [7]); 59% in test [2] (setting [8]); 46.6% in test [2] (at 50.0 µM). Moreover, the growth inhibition in test [3] (setting [7]) was -3%; in test [3] (setting [8]), 16%; in test [3] (at 50.0 µM), 39.1%; in test [4] (setting [7]), -15%; in test [4] (setting [8]), 49%; in test [4] (at 50.0 µM) it was 44.8%. Moreover, the growth inhibition is 0% in test [5] (setting [7]); 45% in test [5] (setting [8]); 90.1% (active) in test [5] (at 50.0 µM); 0% in test [6] (setting [7]); 30% in test [6] (setting [8]); 66.9% in test [6] (at 50.0 µM).
